Experimental data: ChEMBL document CHEMBL1961873, “Compounds: GSK PKIS; Assays: Nanosyn kinase panel” (2012)

biological target: T1, cGMP-dependent protein kinase 1 (Homo sapiens) (UniProt Q13976); conditions: at 1 µM
T1 sequence (whole entry): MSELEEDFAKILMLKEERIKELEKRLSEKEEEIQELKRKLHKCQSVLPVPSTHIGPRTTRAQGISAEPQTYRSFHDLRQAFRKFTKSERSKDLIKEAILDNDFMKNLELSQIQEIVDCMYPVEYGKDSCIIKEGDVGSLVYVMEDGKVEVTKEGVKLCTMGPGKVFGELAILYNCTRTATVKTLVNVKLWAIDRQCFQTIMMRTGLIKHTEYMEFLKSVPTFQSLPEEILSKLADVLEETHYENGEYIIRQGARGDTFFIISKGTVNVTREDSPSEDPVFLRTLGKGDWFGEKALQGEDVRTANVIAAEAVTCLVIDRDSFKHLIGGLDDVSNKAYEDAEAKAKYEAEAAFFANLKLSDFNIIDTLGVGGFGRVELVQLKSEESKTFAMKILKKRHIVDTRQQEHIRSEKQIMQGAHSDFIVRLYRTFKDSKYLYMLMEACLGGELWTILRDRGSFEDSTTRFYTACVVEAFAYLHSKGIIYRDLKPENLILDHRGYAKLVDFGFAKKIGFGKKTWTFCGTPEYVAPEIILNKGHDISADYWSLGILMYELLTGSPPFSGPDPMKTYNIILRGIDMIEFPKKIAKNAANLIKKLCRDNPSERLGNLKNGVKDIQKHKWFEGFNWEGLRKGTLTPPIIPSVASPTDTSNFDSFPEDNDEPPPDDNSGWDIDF
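Further: listed percent inhibition of PRKG1 is a mean value.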

| SMILES | inhibition [%] |
| --- | --- |
| CC(C)(CO)CNC(=O)c1ccc2c(c1)/C(=N/Nc1ccc(S(N)(=O)=O)cc1)C(=O)N2 | 11.8 |
| O=C(Nc1n[nH]c2cc(-c3ccc(F)cc3)ccc12)C1CC1 | 6.58 |
| NC(=O)c1sc(-n2cnc3ccc(C(F)(F)F)cc32)cc1OCc1ccccc1Br | 8.39 |
| CCn1c(-c2nonc2N)nc2ccccc21 | 30.9 |
| c1ccc(-c2nc3n(c2-c2ccc4c(c2)OCO4)CCC3)nc1 | 2.75 |
| CCNC(=O)O[C@H]1CN[C@H](C#Cc2cc3ncnc(Nc4ccc(OCc5cccc(F)c5)c(Cl)c4)c3s2)C1 | 3.36 |
| CCn1c(-c2nonc2N)nc2cnc(Oc3cccc(NC(=O)c4ccc(N(C)C)cc4)c3)cc21 | 73 |
| CC(=O)Nc1cccc(C#Cc2cncnc2Nc2ccc(OCc3cccc(F)c3)c(Cl)c2)c1 | 3.55 |
| N#Cc1c(NC(=O)c2ccc(F)cc2)sc2c1CCCC2 | 1.54 |
| CS(=O)(=O)CCNCc1coc(-c2ccc3ncnc(Nc4ccc(OCc5ccccc5)cc4)c3c2)c1 | 3.25 |
| N#Cc1c(NC(=O)CN2CCOCC2)sc2c1CCCC2 | 4.74 |
| NS(=O)(=O)c1ccc(Nc2ncc(-c3ccccc3)o2)cc1 | 4.85 |
| COc1cc(/C=N/Nc2ncnc3[nH]ncc23)ccc1O | 14.8 |
| COC(=O)Nc1nc2ccc(Oc3ccc(NC(=O)Nc4cccc(Cl)c4)cc3)cc2[nH]1 | -0.55 |
| CNC(=O)c1cncc(/C=C/c2ccccc2Cl)c1 | 2.29 |
| COc1cc(N2CCN(C(C)C)CC2)ccc1Nc1nc(Nc2ccc(F)cc2C(N)=O)c2cc[nH]c2n1 | 55 |
| Clc1ccc(-c2nn3ncccc3c2-c2ccnc(Nc3ccccc3)n2)cc1 | 5.54 |
